About 2,000 (36%) of roughly 5,500 compounds were called active. About 18% were inconclusive and are not listed. Cut-off read from the data, not from the text of the source: active = normalized growth mostly below about 0.91 (no sharp cut-off); inconclusive = no clear call, values can overlap the other calls; inactive = mostly above about 0.92. The list shows a part of the results.
Experiment: chemical genetic growth profiling, strain panel (AID 1159580);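 note: tested at 20 µM; growth read once vehicle control cultures reached saturation at 30 °C; 1 = growth at the plate median or of vehicle wells; lower values mean less growth of the strain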
Details: S. cerevisiae deletion strains, growth OD
[1] = locus YAL040C, strain CLN3, stronger effect = lower value
[2] = locus YDR363W, strain ESC2, stronger effect = lower value
[3] = locus YER002W, strain NOP16, stronger effect = lower value
[4] = locus YGR229C, strain SMI1, stronger effect = lower value
[5] = locus YNL153C, strain GIM3, stronger effect = lower value
[6] = locus YNL175C, strain NOP13, stronger effect = lower value
[7] = locus YNL197C, strain WHI3, stronger effect = lower value
[8] = locus YNL224C, strain SQS1, stronger effect = lower value
[9] = locus YOR083W, strain WHI5 (second series), stronger effect = lower value

Measured: normalized growth

CCCCCCC/C=C\CCCCCCCCC(=O)O
inactive: [1] 1.01 | locus YCL061C, strain MRC1 (second series), stronger effect = lower value 1.01 | [2] 1.02 | [3] 1.03 | [4] 1.01 | locus YMR307W, strain GAS1, stronger effect = lower value 1.01 | [5] 0.946 | [6] 0.996 | [7] 1.01 | [8] 1.01 | [9] 1.01

CCCCC/C=C\C/C=C\C/C=C\C/C=C\CCCC(=O)NCC(=O)O
inactive: [1] 1.02 | locus YDR150W, strain NUM1, stronger effect = lower value 1.03 | [2] 1.02 | [3] 1.02 | locus YGR078C, strain PAC10, stronger effect = lower value 0.985 | [4] 0.963 | [5] 1.07 | [6] 0.941 | [7] 1.01 | [8] 0.979 | [9] 0.962

— PubChem BioAssay AID1159580 (chemical genetic matrix, 2015)
